The whole screen tested about 340,000 compounds, of which about 420 (0.12%) were called active. About 10% were inconclusive and are not listed. Calls come from the whole dose curve; as a rule, active = well fitted activation curve with a large enough effect; inconclusive = small, poorly fitted or top-dose-only effect, or another doubt; inactive = no such curve, though single readings can be large or run the other way; cell line not stated here. This excerpt belongs to a sample that is enriched for actives.
Assay: qHTS for Agonist of gsp, the Etiologic Mutation Responsible for Fibrous Dysplasia/McCune-Albright Syndrome: qHTS; note: nearly all actives have a fitted effect of over 60% in size;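 for activation (cAMP increase): phosphodiesterase inhibitor Ro 20-1724 added with compounds to block cAMP breakdown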
Conditions: gsp mutant cells, cAMP HTRF, 30 min; series mostly up to 76.9 µM; activation (cAMP increase): at the top concentration
From the text: McCune-Albright syndrome (MAS) is a rare disease caused by somatic mutations in Gsgsp), a widely expressed protein central in signal transduction from G-coupled protein receptors (GPCRs). The disease symptoms are diverse, owing to the fact that the patients are mosaics with varying degrees of tissue involvement. Greater than 90% of the mutations in Gs in MAS occur at the R201 position and are equally divided between R201H and R201C. The R201 residue is central in the intrinsic GTPase activity of Gs and the H and C mutations lead to loss of, or impairment of, the GTPase activity. The intrinsic GTPase activity is necessary to terminate the interaction between Gs and adenylate cyclase, and to terminate the cAMP-mediated signaling of the given GPCR pathway. Thus, these activating mutations lead to ligand-independent activation of GPCR pathways. The tissue phenotype is determined by the role of Gs in the function of a given cell, and excess Gs/cAMP signaling in that cell. For example, pituitary somatotrophs overproduce growth hormone in a growth hormone releasing hormone-independent fashion, and gigantism/acromegaly ensues. Skeletal stem cells in the bone marrow behave as if they are under constant parathyroid hormone stimulation and fail to differentiate into osteoblasts and osteocytes, and proliferate as immature osteogenic cells and lead to the marrow fibrosis of fibrous dysplasia of bone. The goal of this project is to identify molecules with stimulatory activity at gsp mutations that will not only allow for in-depth study of the underlying molecular and cellular pathophysiology, but also serve as compounds from which drugs to treat FD/MAS can be developed NIH Chemical Genomics Center [NCGC] NIH Molecular Libraries Probe Centers Network [MLPCN] MLPCN Grant: IRP-FT-DE-2011-01 Assay Submitter (PI): Michael Collins, NIDCR
1.#Seed 2000 cells/well in 6 ul DMEM 10% FBS, 1% Pen/Strep, 0.5 mg/ml G418 2.#Incubate 16-24 hr at 37C, 5% CO2, 95% humidity 3.#Aspirate leaving 1 ul residual volume 4.#Dispense 5 ul/well DPBS + 1 mM CaCl2, 0.5 mM MgCl2, 0.05% BSA, 0.005% Tween 20 5.#Aspirate leaving 2 ul residual volume 6.#Dispense 23 nl/well compounds in DMSO 7.#Dispense 1 ul/well 300 uM Ro-20174 in DMEM 10% FBS 8.#Incubate 30 min at 37C, 5% CO2, 95% humidity 9.#Dispense 1.5 ul/well HTRF reagent: cAMP-d2 in lysis buffer 10.#Dispense 1.5 ul/well HTRF reagent: anti-cAMP antibody-K in lysis buffer 11.#Incubate 30 min at room temperature 12.#Detect HTRF signal using EnVision plate reader
Potency is the fitted concentration of half-maximal effect.

Compound	activation (cAMP increase)	Potency
O=C(O)Cc1sc(-c2ccccc2)nc1-c1cccs1	–	12.6 µM (active)
CC1(c2cccc(N)c2)OCCO1	6.78% (inactive)	–
CCOc1ncccc1C(=O)Nc1ccc(S(=O)(=O)Nc2nc(C)cc(C)n2)cc1	–	10 µM (active)
CCOC(=O)c1c(C)[nH]c(C)c1C(=O)COC(=O)/C=C/c1cccc([N+](=O)[O-])c1	-66.3% (inactive)	–
Cc1ccc(C(=O)OCC(=O)NC2CCCCCCC2)cc1C	-30.5% (inactive)	–
CC(=NNC(N)=O)C1CC2CCC1CC2 (stereo not given)	23.2% (inactive)	–
CC1=C(C(=O)N2CCOCC2)CC(CC(=O)NCC2CCCCC2)C(=O)N1Cc1ccc(F)cc1 (stereo not given)	19.8% (inactive)	–
C=CCn1c2ccccc2c2nnc(SCc3[nH]c(=O)[nH]c3C(=O)CCCCC(=O)OCC)nc21	–	2 µM (active)
CC1CCCC(NC(=O)COC(=O)c2ccccc2C(=O)N(C)C2CCCCC2)C1C (stereo not given)	-11.9% (inactive)	–
CCN1C(=O)[C@H]2[C@@H](c3ccccc3)N[C@]3(CCCN(Cc4ccc(C)cc4)C3=O)[C@H]2C1=O	5.38% (inactive)	–
O=C(OCC(=O)N1CCCCCC1)c1cccc(Cl)c1Cl	7.89% (inactive)	–
COc1ccc([C@H]2N[C@]3(CCCN(Cc4ccco4)C3=O)[C@H]3C(=O)N(C)C(=O)[C@@H]23)cc1	-7.66% (inactive)	–
Cn1c(CCN2CCN(c3ccccn3)CC2)nc2cc(NS(=O)(=O)c3ccc(F)cc3)ccc21	-10.2% (inactive)	–
c1ccc2c(c1)nnn2-c1ccncc1	-40.3% (inactive)	–
CC(Sc1ccccc1F)C(=O)Nc1cccc(S(=O)(=O)N2CCOCC2)c1 (stereo not given)	14.1% (inactive)	–
O=C(NCCN1CCOCC1)C1CCN(S(=O)(=O)c2ccccc2)CC1	10.7% (inactive)	–
CC1CC(NC(=S)N(C)C)CC(C)(C)C1 (stereo not given)	-1.96% (inactive)	–
CCc1cccc(CC)c1N1C(=O)CC(Sc2ccccc2N)C1=O (stereo not given)	-34.3% (inactive)	–
Cn1c(=O)c2c(ncn2CC(=O)N/N=C/c2cn[nH]c2-c2ccc(F)cc2)n(C)c1=O	54.2% [at 15.4 µM] (inactive)	–
CCN(CC)C(=O)C1=C(C)N(Cc2ccc(OC)cc2)C(=O)C(CC(=O)NCCCCc2ccccc2)C1 (stereo not given)	-64.5% (inactive)	–

Compound	activation (cAMP increase)	Potency
O=Cc1cn(CCOc2ccc(F)cc2)c2ccccc12	-27.8% (inactive)	–
CCN1CCN(CCNC(=O)c2ccc3c(c2)NC(=O)/C(=C\c2cccc(Cl)c2)S3)CC1	-3.75% (inactive)	–
COc1ccccc1-c1n[nH]nc1C1=CC(=O)CC(C)(C)C1	-31.1% (inactive)	–
COCOCCn1cc(CN2CCS(=O)(=O)N(Cc3ccc(-c4ccccc4)cc3)C(CC(C)C)C2=O)nn1 (stereo not given)	-36.7% (inactive)	–
COC(=O)C(Cc1c[nH]c2ccccc12)NC(=O)CCNC(=O)c1ccco1 (stereo not given)	1.54% (inactive)	–
Cc1ccc(C=O)c([B-](F)(F)F)c1	-6.59% (inactive)	–
CCN(CC)C(=O)C1=C(C)N(Cc2ccc(OC)cc2)C(=O)C(CC(=O)NCc2ccco2)C1 (stereo not given)	-33.1% (inactive)	–
CCCCN(C(C)=O)c1ccc2c(c1)C1CC2CCN1Cc1ccccc1 (stereo not given)	12.9% (inactive)	–
O=C(Cc1ccc([N+](=O)[O-])cc1)NCCS(=O)(=O)N1CCN(c2ccccc2)CC1	-24.3% (inactive)	–
O[C@H]1C[C@H](c2ccc(Cl)cc2)N(Cc2cccs2)C[C@@H]1n1cc(C2CC2)nn1	-12.1% (inactive)	–
O=C1C(=O)N(CCCN2CCOCC2)C(c2ccc([N+](=O)[O-])cc2)/C1=C(\O)c1ccc2c(c1)OCCO2 (stereo not given)	-0.162% (inactive)	–
COc1ccc(-c2ccc(CN3C(CC(C)C)C(=O)N(Cc4cn(CC5CCCCC5)nn4)CCS3(=O)=O)cc2)cn1 (stereo not given)	-11.8% (inactive)	–
CC(C)c1cc(C(=O)NC2CCCCCC2)c2ccccc2n1	-90.8% (inactive)	–
CCOc1ccc(S(=O)(=O)NCCC(=O)NNC(=O)c2ccc(F)cc2)cc1	6.08% (inactive)	–
CC1=C(C(=O)N2CCOCC2)CC(CC(=O)NCCN2CCOCC2)C(=O)N1CCC1=CCCCC1 (stereo not given)	-40.6% (inactive)	–
CC(=O)Nc1ccc2c3c(ccc([N+](=O)[O-])c13)CC2	32.7% (inactive)	–
N#CCCC(C#N)(c1cccnc1)N1CCOCC1 (stereo not given)	5.47% (inactive)	–
COc1ccc(CN2C(=O)C(CC(=O)NCCCCc3ccccc3)CC(C(=O)N3CCOCC3)=C2C)cc1 (stereo not given)	-2.99% (inactive)	–
CC1CCCC(C)N1C(=O)COC(=O)c1ccccc1C(=O)c1ccccc1 (stereo not given)	-62.2% (inactive)	–
COc1cccc(-n2c(=S)[nH]c3c(oc4ccccc43)c2=O)c1	–	15.8 µM (active)

Compound	activation (cAMP increase)	Potency
Cc1ccc(C(=O)NC(C)C(c2cccs2)N2CCOCC2)cc1C (stereo not given)	-240% (inactive)	–
CCOC(=O)c1cc(-c2sc(NC(=O)c3ccccc3)nc2C)n(Cc2ccccc2)n1	1.49% (inactive)	–
O=C1CCC(=O)N1CCC(=O)N(C(=O)NC1CCCCC1)C1CCCCC1	9.55% (inactive)	–
CC1=C(C(=O)Nc2cccc(C(=O)NCC(C)c3ccccc3)c2)SCCO1 (stereo not given)	10.4% (inactive)	–
COc1ccc(S(=O)(=O)N2CCN(CC(=O)N3CCNC3=O)CC2)cc1OC	-61.6% (inactive)	–
COc1ccc([C@H]2N[C@]3(CCCN(CC4CCCCC4)C3=O)[C@H]3C(=O)N(C)C(=O)[C@@H]23)cc1	0.0546% (inactive)	–
CCc1cc(C(=O)N(CC)CC(=O)Nc2c(F)cccc2F)sc1C	-14.1% (inactive)	–
Cc1ccc(NC(=O)Cn2sc3ccccc3c2=O)cc1	3.51% (inactive)	–
O=C(NC(=S)Nc1ccccc1C(=O)O)c1ccc(-c2ccc(Br)cc2)o1	–	14.1 µM (active)
CNC(=O)C1CN(C(=O)c2cccc(S(=O)(=O)N3CCc4ccccc43)c2)c2ccccc2O1 (stereo not given)	-68% (inactive)	–
Cc1ccc(C(=O)N[C@H](C(=O)N2CCN(c3ncccn3)CC2)C(C)C)cc1	-12.3% (inactive)	–
COc1ccccc1C(=O)NC(=S)Nc1ccc(N2CCOCC2)cc1	-479% (inactive)	–
CC1(C)OC(=O)C2=C(CC(c3ccccc3)OC2CCc2ccccc2)O1 (stereo not given)	-70.3% (inactive)	–
CN(C(=O)COc1nnc(-c2cccs2)c(-c2cccs2)n1)c1ccccc1	-47.1% (inactive)	–
O=C1[C@H]2[C@@H](c3ccc(C(F)(F)F)cc3)N[C@]3(CCCN(Cc4ccc(Cl)cc4)C3=O)[C@H]2C(=O)N1Cc1ccccc1	1.18% (inactive)	–
COc1ccc(C(C)(C)C)cc1NC(=O)CN(C)C1=NS(=O)(=O)c2ccccc21	-29.4% (inactive)	–
Cc1ccc(S(=O)(=O)N2C[C@]3(O)C[C@@H]4C(=O)N(c5ccccc5)C(=O)[C@@H]4C[C@]3(OC(=O)NC3CC3)C2)cc1	-30.1% (inactive)	–
CC1(C)NC(=O)N(CC(=O)Nc2ccc(-c3ccccc3)cc2)C1=O	-25.4% (inactive)	–
COc1ccc(NC(=O)CCCOc2ccc(C(C)=O)cc2)cc1S(=O)(=O)N1CCCCC1	-9.18% (inactive)	–
CCOC(=O)CNC(=O)CSc1ccc2nnc(-c3cccnc3)n2n1	37.7% [at 15.4 µM] (inactive)	–

Reference: PubChem BioAssay AID624287 (National Center for Advancing Translational Sciences (NCATS), 2012)
